# Screens deposited in PubChem by several laboratories.
# Rows were chosen to be rich in hits. Some 5% of all compounds tested hit in one or more screens of this group.
# EBI2 block: antagonists of human EBI2 receptor | 0.81% of 360,000 active | EBI2 beta-arrestin recruitment, luminescence, 7a,25-OHC stimulated | P32249 | inhibition, % at 5 µM | AID 651636; in the data active means inhibition above about 38%;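 further: enzyme fragment complementation signal reports receptor beta-arrestin coupling in cells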
# AHR act: activators of human aryl hydrocarbon receptor; P35869; AHR-responsive luciferase reporter cells, luminescence; activation, % at 5 µM; 2.5% of 320,000 active; in the data active means activation above about 47%
# SENP8 block-1: blocks the human protease SENP8 | Q96LD8 | purified SENP8, Z-RLRGG-aminoluciferin cleavage, luminescence | inhibition, % at 10 µM | 1.2% of 330,000 active | AID 2540; in the data active means inhibition above about 50%
# Target sequence (Q96LD8 whole entry, looked up): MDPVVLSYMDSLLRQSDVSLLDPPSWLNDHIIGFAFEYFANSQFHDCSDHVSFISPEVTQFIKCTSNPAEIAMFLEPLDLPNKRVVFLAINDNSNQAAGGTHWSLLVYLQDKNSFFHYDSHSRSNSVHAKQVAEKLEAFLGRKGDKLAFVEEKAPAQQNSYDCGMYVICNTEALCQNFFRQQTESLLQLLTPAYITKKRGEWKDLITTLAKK
# SENP6 block: inhibitors of human SENP6 protease. Q9GZR1. Recombinant SENP6 catalytic domain, aminoluciferin luminescence. inhibition, % at 10 µM. 1.8% of 330,000 active. AID 2599;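 active means inhibition above about 50% at the single tested dose, limit read from the data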
# SENP8 block-2: SENP8 (human) protease inhibition; Q96LD8; recombinant SENP8, Nedd8 substrate fluorescence; 0.64% of 360,000 active; inhibition, % at 20 µM; in the data active means inhibition mostly above about 40%, no sharp cut-off; inactive means mostly below about 27%
# SENP7 inh: blocks the human protease SENP7; Q9BQF6; recombinant SENP7, Z-RLRGG-aminoluciferin luminescence, 40 min; inhibition, % at 5 µM; 1.5% of 330,000 active;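 active means inhibition above about 50% at the single test dose, limit read from the data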
# A number is an active result; - = inactive; . = no result shown.
SMILES,EBI2 block,AHR act,SENP8 block-1,SENP6 block,SENP8 block-2,SENP7 inh
COc1ccc(NC(=O)c2cnc3sccn3c2=O)cc1,-,-,-,-,-,-
O=C(CCl)N1CCN(S(=O)(=O)c2ccc3c(c2)CCC3)CC1,-,-,-,-,-,-
C=CCn1c(-c2cccs2)nc2nc3ccccc3nc21,-,70,-,-,-,-
Nc1cc2nsnc2cc1Br,-,-,97,96,93,95
COc1ccc(-c2sc3ccc(N4CCOCC4)cc3c2C#CC(C)(C)O)cc1,-,49,-,-,-,-
CC(C)C[C@H]1CNC(=O)C(=O)N1C[C@@H]1CCCN1C[C@H](Cc1ccccc1)N1C[C@H](Cc2ccccc2)N(CC2CCCCC2)C(=O)C1=O,-,.,.,.,-,.
O=C(Nc1nc2c(Cl)cccc2s1)C1CC1,-,55,-,-,-,-
CC(=O)Nc1ccc(-c2cc3ccccc3o2)cc1,-,-,-,-,-,51
C=C/C(C)=C/CC1C(=C)CCC2C(C)(C(=O)O)CCCC12C (stereo unspecified),-,-,-,-,-,-
Cc1ccccc1-n1c(SCC(=O)Nc2ccccc2Cl)nc2n[nH]c(C)c2c1=N,-,61.9,-,-,-,-
COc1ccc(OCc2cc(C(=O)N3CCCC(CO)C3)no2)c2ccccc12 (stereo unspecified),-,50.3,-,-,-,-
O=C(NNc1c2ccccc2nc2ccccc12)c1ccc(O)cc1,-,-,-,-,-,-
COCCCN1C(=O)C(CC(=O)NC2CCCCC2)CC(C(=O)N2CCCCCC2)=C1C (stereo unspecified),-,.,.,.,-,.
Cc1nnc(SCC(=O)Nc2sccc2C#N)s1,-,-,-,-,-,-
Cc1ccccc1C(=O)Oc1ccccc1N1C(=O)C2CC=CCC2C1=O (stereo unspecified),-,74.7,-,-,-,-
Nc1[nH]n2c(=O)c3c(nc2c1N=Nc1ccc(Cl)cc1)CCCC3,-,57,-,-,45,-
Fc1ccccc1-c1cc2ncccc2cn1,-,67,-,-,-,-
CCOc1ccccc1-c1nc(-c2ccncc2)no1,-,48,-,-,-,-
CCCCCCCCN1C(=O)[C@H](CC(=O)N2CCCCC2)C[C@@]2(C(=O)OC)CC(C)(C)CC=C12,-,.,.,.,-,.
Cc1cccc(NC(=S)NNc2cccc(Cl)c2)c1,-,53,-,-,-,-
COc1ccccc1OCCNC(=O)C(c1ccccc1)c1ccccc1,-,-,-,-,-,-
O=C1NC(c2cccs2)Nc2ccccc21 (stereo unspecified),-,52,-,-,-,-
CNC(=O)c1cc(NC(=O)N(CCC#N)CCN(C(=O)NC(Cc2ccccc2)C(=O)NC(CC(C)C)C(=O)NC)c2ccccc2)ccc1OC (stereo unspecified),-,.,.,.,-,.
COc1ccc(/C(N)=N/OC(=O)c2ccc([N+](=O)[O-])c(C)c2)cc1OC,-,-,-,-,-,-
CC(=O)N1c2ccc(S(=O)(=O)NCCC(=O)Nc3ncccc3C)cc2CC1C (stereo unspecified),-,-,-,-,-,-
SMILES,EBI2 block,AHR act,SENP8 block-1,SENP6 block,SENP8 block-2,SENP7 inh
CCCOC(=O)c1cc(NC(=O)/C=C/c2ccccc2)ccc1O,-,-,-,-,-,-
Cc1cc(C(=O)N/N=C\c2cc(C(C)(C)C)ccc2O)n[nH]1,-,53,-,-,-,-
CCOc1ccccc1CN1CCN(Cc2[nH]c3ccccc3c2C)CC1CCO (stereo unspecified),-,51,-,-,-,-
CCOC(=O)/C(=C\c1ccc(OC(F)F)cc1)C1=Nn2c(nnc2-c2ccc(Cl)cc2)SC1,54,-,.,.,-,.
Oc1ccc(Cl)cc1-c1cc(-c2ccccc2)n[nH]1,-,66,-,-,-,-
CC1Oc2ccccc2C=C1/C=N/Nc1ccc(C(=O)O)cc1 (stereo unspecified),-,-,96,96,-,89
COc1ccc(-c2nc(C#N)c(NCCc3ccccc3)o2)cc1,-,-,-,-,-,-
Cc1ccccc1CC1(CO)CCCN(C(=O)c2ccc3ncccc3c2)C1 (stereo unspecified),-,-,-,-,-,-
CCOc1ccc(S(=O)(=O)N2CN(c3cccc(C(C)=O)c3)c3nc4ccccc4nc32)cc1,-,56,-,-,-,-
Cn1cc(S(=O)(=O)N2CCCC(C(=O)O)C2)cn1 (stereo unspecified),-,-,-,-,-,-
